# Bioassay records as filed in PubChem BioAssay.
# Shown are actives, neighbours in structure and some others; about 6.1% of the full set was active somewhere.
# D1 potentiator = enhances dopamine response at the human D1 receptor; P21728; HEK293 TREx D1 cells, calcium flux, dopamine EC20 potentiation; potentiation, % at 10 µM; actives 0.036% (n = 360,000); AID 504651; in the data active means potentiation above about 30%
# Target sequence (P21728 whole entry, looked up): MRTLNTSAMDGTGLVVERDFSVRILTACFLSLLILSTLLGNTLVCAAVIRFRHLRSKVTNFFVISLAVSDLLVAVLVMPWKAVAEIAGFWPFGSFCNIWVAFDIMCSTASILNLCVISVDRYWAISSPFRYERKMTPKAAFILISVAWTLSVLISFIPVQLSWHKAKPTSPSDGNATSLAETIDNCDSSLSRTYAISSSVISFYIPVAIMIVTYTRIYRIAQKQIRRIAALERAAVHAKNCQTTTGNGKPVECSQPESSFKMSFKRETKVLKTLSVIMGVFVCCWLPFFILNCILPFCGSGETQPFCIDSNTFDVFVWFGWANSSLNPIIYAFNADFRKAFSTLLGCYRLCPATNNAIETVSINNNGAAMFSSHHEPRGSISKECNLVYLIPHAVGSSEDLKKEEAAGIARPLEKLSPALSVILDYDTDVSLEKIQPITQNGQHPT
# D3 antag = D3 dopamine receptor (human) antagonism. max response, negative = inhibition, %. D3R cells, DiscoveRx beta-arrestin luminescence, antagonist mode; hits give low values. P35462. actives 2.5% (n = 360,000). AID 652054; in the data active means max response below about -50%; inconclusive means no clear call, values can overlap the other calls
#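 Cells plated overnight at 1500 cells/well, then exposed to library compounds with dopamine controls for 90 minutes at 37 degrees C. DiscoveRx reagent added for 30–60 minutes at room temperature; luminescence read, quantitative HTS format.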
# D1 agonist = agonists of human D1 dopamine receptor. actives 1% (n = 360,000). activation, % at 2 µM. AID 504660. HEK293 T-REx D1 cells, calcium flux, agonist mode; in the data active means activation above about 30%
#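 Tetracycline-induced HEK293 TREx D1 cells, force-coupled to calcium signalling, were dye-loaded with a no-wash calcium kit. Compound was pin-added after a 10 s baseline. Fluorescence was read kinetically at 1 cycle/s for 180 s, with calcium rises flagged as agonism.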
# D1 antagonist = antagonists of human D1 dopamine receptor | P21728 | HEK293 TREx D1 cells, calcium flux, dopamine EC80; hits give low values | activity change, negative = inhibition, % at 10 µM | actives 3.2% (n = 360,000) | AID 504652; in the data active means activity change below about -30%
#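 Compound effects on dopamine-evoked calcium signalling were measured in tetracycline-induced HEK293 Trex D1 cells. Dopamine at EC80 followed a 180 s compound pre-read, and fluorescence was tracked kinetically for 180 s more.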
# DRD3 agonist = D3 dopamine receptor (human) agonism; max activation, %; AID 652048; actives 0.58% (n = 410,000); P35462; D3R DiscoveRx beta-arrestin cells, luminescence, 90 min; in the data active means max activation above about 30%
#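 Cells at 1500/well, incubated overnight, then treated with pinned compounds (dopamine as control) for 90 min at 37 degrees C. DiscoveRx reagent added for 30 - 60 minutes at room temperature; luminescence read.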
# A number is an active result; i = inactive; ? = inconclusive; nt = not tested or not shown.
SMILES,D1 potentiator,D3 antag,D1 agonist,D1 antagonist,DRD3 agonist
C1=C(c2c[nH]c3ccccc23)CCN(Cc2ccccc2)C1,i,-101,i,i,i
CC(=O)OCC1=C(C(=O)O)N2C(=O)[C@@H](N)[C@H]2SC1,nt,nt,nt,nt,i
CCOC(=O)N(c1ccccc1)P1(=S)OCCO1,i,-52,i,i,i
CCC(=NCc1cc(OC)cc(OC)c1)c1c(O)n(C)c(=O)n(C)c1=O,i,i,i,i,39
ClC1=C(Cl)[C@]2(Cl)[C@@H]3[C@H]4C[C@H]([C@@H]5O[C@H]45)[C@@H]3[C@@]1(Cl)C2(Cl)Cl,nt,nt,nt,nt,i
COP(=S)(OC)Oc1ccc(S(=O)(=O)N(C)C)cc1,nt,nt,nt,nt,i
COc1cc(CN2CCCC(C(=O)c3sccc3C)C2)cc(OC)c1O (stereo not given),i,i,i,i,i
Cc1ccsc1C(=O)C1CCCN(Cc2cccc(OCCO)c2)C1 (stereo not given),i,?,i,i,i
C=CCN1CCc2cccc3c2[C@H]1Cc1ccc(O)c(O)c1-3,i,i,32,-90,116
CC(=O)OO,nt,nt,nt,nt,i
C=C(C)CN1CC[C@]23c4c5ccc(O)c4O[C@H]2c2[nH]c4ccccc4c2C[C@@]3(O)C1C5,i,nt,i,-80,nt
Cc1cccc(-n2c(/C=C/c3c[nH]c4ccccc34)nc3ccccc3c2=O)c1,i,nt,i,i,i
CCC(=NCCc1c[nH]c2ccccc12)c1c(O)n(-c2ccc(C)cc2)c(=O)[nH]c1=O,i,i,i,i,i
Cc1cc(-n2c(/C=C/c3cccs3)nc3ccccc3c2=O)ccc1Br,i,nt,i,-31.8,i
CN1C(CC(O)c2ccccc2)CCCC1CC(O)c1ccccc1 (stereo not given),i,i,i,-45,i
COC(=O)C1=C(c2cccc(C#N)c2)C[C@@H]2CC[C@H]1N2C(=O)N1CCC(O)CC1,i,i,i,nt,i
CCOCCCNC(=O)CN1C2CCC1CC(O)(c1ccc(OC)cc1)C2 (stereo not given),i,-72.3,i,i,i
Cc1cc(-c2ccccc2)cc(-c2ccccc2)[n+]1CCc1ccccc1,i,i,i,-42.5,i
O=C(Nc1ccccc1Cl)OC1CN2CCC1CC2 (stereo not given),i,i,i,-38,i
ClCCN(CCCl)c1ccc(C=Cc2ccncn2)cc1,nt,i,nt,nt,71.7
CCOc1ccc(CN(CCc2ccc3c(c2)OCO3)Cc2cc(OC)ccc2O)cc1,i,nt,i,i,i
CCC(=NCCCN(CC)CC)c1c(O)n(-c2ccccc2)c(=O)[nH]c1=O,i,i,i,-33,i
Fc1ccccc1N1CCN(Cc2ccc3c(c2)OCO3)CC1,i,?,i,i,i
Clc1ccccc1CN1CCN(c2ccccc2Cl)CC1,i,-83,i,i,i
O=C(Nc1ccc(Cl)cc1)OC1CN2CCC1CC2 (stereo not given),i,i,30,i,i
SMILES,D1 potentiator,D3 antag,D1 agonist,D1 antagonist,DRD3 agonist
O=C1NCN(c2ccccc2)C12CCN(C(c1cc3ccccc3o1)c1nnnn1C1CCCCC1)CC2 (stereo not given),nt,i,nt,nt,i
COC(=O)C1=C(c2ccc(OC)c(OC)c2)C[C@@H]2CC[C@H]1N2C(=O)NC(C)C,i,i,i,-42.2,i
Nc1nc(N)nc(NC2CC2)n1,nt,nt,nt,nt,i
CC(C)(C)c1cc([N+](=O)[O-])cc(C(C)(C)C)c1O,i,i,34,-36,i
CC[C@H]1CN(C)CCc2c([nH]c3ccccc23)C(=O)C[C@@H]1/C(=C\OC)C(=O)OC,nt,-50.8,nt,nt,i
N#CC(C#N)=Cc1ccc(N2CCOCC2)cc1,i,i,i,i,i
Cc1ccc2c(c1)C1CN(C)CCC1N2 (stereo not given),nt,nt,nt,nt,i
COc1ccc(C(=O)c2c(C)n(CCN3CCOCC3)c3ccccc23)cc1,nt,nt,nt,nt,i
O=C(c1ccc2c(c1)N(Cc1c(F)cccc1Cl)C(=O)c1ccccc1S2)N1CCC2(CC1)OCCO2,i,nt,i,i,i
CCC(=NCCN1CCCCC1)c1c(O)n(C)c(=O)n(C)c1=O,i,i,i,i,i
CN1CCN(c2cc(N3CCCC3)c([N+](=O)[O-])cc2F)CC1,i,-78,i,i,i
[S]=[Sb](=[S])[S][Sb](=[S])=[S],nt,nt,nt,nt,i
